# Test results as given in article PMC7862700, “An all-to-all approach to the identification of sequence-specific readers for epigenetic DNA modifications on cytosine”.
# What was measured:
# Assay in all cases: DAPPL (digital affinity profiling via proximity ligation, sequencing); 10 mM Tris-HCl pH 7.5, 50 mM NaCl, 1 mM DTT, 4% glycerol, room temperature, 30 min; GST-TFs on glutathione beads, 16-mer random dsDNA library, 0.1% formaldehyde crosslink after washing; high values mean tight binding
# [1] = target: T1, FLI1 (Homo sapiens, UniProt Q01543 1-452); conditions: protein: recombinant; tags: N-terminal GST; dsDNA, one strand shown
# T1 sequence: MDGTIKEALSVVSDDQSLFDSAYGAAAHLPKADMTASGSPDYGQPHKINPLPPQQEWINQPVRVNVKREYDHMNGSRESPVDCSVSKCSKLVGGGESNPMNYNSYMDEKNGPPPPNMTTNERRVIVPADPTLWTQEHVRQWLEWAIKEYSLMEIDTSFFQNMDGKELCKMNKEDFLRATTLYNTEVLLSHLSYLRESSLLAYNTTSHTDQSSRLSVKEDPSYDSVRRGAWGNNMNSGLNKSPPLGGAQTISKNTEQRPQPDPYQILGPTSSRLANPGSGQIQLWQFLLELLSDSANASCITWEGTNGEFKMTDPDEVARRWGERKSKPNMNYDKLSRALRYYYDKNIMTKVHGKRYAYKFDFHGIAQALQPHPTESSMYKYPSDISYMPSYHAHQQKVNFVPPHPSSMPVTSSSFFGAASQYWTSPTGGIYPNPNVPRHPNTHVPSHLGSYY
# Outline: (§1)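 Pools of DNA-barcoded human transcription factors, expressed in yeast as GST fusions on glutathione beads and combined with a tag-only sample, were incubated with 200 nmole of a 16-mer random double-stranded DNA library. Incubation took 30 min at room temperature in Tris/NaCl/DTT/glycerol buffer and was followed by washing, 0.1% formaldehyde crosslinking, proximity ligation (BsaI/T4 ligase, 1 h, 37 °C), PCR amplification and sequencing on an Illumina NextSeq500. Binding signal is the ratio of a hexamer's read frequency for a factor to its frequency for the tag-only sample.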
# [2] = target: T2, ELK1 (Homo sapiens, UniProt P19419 1-428); conditions: protein: recombinant; tags: N-terminal GST; dsDNA, one strand shown
# T2 sequence: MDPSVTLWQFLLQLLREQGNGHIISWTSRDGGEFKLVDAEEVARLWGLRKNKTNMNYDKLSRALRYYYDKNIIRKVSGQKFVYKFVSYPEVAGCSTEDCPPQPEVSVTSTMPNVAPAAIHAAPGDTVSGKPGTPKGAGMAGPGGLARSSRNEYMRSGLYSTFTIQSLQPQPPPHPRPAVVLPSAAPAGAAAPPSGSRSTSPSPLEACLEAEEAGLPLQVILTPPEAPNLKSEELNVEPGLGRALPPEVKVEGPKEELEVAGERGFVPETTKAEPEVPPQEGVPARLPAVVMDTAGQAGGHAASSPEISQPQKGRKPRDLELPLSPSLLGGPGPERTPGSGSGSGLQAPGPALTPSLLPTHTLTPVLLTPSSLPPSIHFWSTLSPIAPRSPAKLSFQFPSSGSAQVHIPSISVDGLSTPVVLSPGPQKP
# Outline: as §1
# [3] = target: T3, GABPA (Homo sapiens, UniProt Q06546 1-454); conditions: protein: recombinant; tags: N-terminal GST; dsDNA, one strand shown
# T3 sequence: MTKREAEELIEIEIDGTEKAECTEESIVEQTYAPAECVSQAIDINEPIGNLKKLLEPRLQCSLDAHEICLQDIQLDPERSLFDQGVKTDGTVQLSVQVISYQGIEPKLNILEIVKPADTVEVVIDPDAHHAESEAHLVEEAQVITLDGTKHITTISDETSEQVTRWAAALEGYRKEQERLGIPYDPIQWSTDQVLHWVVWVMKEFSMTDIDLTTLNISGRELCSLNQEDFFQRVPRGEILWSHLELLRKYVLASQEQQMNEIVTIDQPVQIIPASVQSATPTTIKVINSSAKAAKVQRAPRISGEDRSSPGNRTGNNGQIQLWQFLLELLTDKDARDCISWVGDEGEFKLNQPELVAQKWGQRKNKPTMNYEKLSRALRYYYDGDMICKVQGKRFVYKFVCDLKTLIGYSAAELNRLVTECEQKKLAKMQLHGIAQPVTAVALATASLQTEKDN
# Outline: as §1
# [4] = target: T4, ERG (Homo sapiens, UniProt P11308 1-479); conditions: protein: recombinant; tags: N-terminal GST; dsDNA, one strand shown
# T4 sequence: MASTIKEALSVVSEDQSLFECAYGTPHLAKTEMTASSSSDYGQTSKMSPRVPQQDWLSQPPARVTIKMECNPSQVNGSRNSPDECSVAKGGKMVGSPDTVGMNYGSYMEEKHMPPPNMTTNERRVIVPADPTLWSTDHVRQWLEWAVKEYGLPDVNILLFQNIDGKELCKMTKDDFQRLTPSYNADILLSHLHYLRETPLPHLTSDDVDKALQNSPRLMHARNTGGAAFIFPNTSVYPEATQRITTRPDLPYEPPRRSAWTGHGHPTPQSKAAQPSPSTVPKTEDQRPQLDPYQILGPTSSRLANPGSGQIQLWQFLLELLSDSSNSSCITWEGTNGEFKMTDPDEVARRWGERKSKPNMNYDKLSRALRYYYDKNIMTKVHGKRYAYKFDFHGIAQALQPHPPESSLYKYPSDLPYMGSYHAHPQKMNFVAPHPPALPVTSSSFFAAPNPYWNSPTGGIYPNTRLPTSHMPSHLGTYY
# Outline: as §1
# [5] = target: ELF1 (Homo sapiens, UniProt P32519 1-619); conditions: protein: recombinant; tags: N-terminal GST; dsDNA, one strand shown
# Outline: as §1
# [6] = target: T5, EHF (Homo sapiens, UniProt Q9NZC4 1-300); conditions: protein: recombinant; tags: N-terminal GST; dsDNA, one strand shown
# T5 sequence: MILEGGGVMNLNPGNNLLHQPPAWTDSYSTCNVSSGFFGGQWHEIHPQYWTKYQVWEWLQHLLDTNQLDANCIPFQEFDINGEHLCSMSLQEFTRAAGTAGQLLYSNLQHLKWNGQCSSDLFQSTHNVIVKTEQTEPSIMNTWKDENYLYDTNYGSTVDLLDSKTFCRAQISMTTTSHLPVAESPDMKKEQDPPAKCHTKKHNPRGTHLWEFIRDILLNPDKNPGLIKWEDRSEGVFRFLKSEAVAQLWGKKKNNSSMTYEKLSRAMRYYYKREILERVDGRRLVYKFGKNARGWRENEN
# Outline: as §1
# [7] = target: SPI1 (Homo sapiens, UniProt P17947 1-270); conditions: protein: recombinant; tags: N-terminal GST; dsDNA, one strand shown
# Outline: as §1
# [8] = target: SPIB (Homo sapiens, UniProt Q01892 1-262); conditions: protein: recombinant; tags: N-terminal GST; dsDNA, one strand shown
# Outline: as §1
# [9] = target: T6, ELK3 (Homo sapiens, UniProt P41970 1-407); conditions: protein: recombinant; tags: N-terminal GST; dsDNA, one strand shown
# T6 sequence: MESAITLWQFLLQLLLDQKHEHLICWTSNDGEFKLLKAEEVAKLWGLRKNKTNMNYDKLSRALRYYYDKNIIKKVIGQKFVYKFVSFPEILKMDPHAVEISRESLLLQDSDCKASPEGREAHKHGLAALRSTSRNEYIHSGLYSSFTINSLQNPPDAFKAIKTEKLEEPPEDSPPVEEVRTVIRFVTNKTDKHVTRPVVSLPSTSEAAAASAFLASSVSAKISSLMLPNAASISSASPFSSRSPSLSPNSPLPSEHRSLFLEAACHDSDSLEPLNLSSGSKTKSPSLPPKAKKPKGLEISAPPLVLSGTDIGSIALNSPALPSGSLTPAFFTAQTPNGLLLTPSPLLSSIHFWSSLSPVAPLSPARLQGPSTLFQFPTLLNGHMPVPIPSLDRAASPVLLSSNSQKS
# Outline: as §1
# [10] = target: T7, FEV (Homo sapiens, UniProt Q99581 1-238); conditions: protein: recombinant; tags: N-terminal GST; dsDNA, one strand shown
# T7 sequence: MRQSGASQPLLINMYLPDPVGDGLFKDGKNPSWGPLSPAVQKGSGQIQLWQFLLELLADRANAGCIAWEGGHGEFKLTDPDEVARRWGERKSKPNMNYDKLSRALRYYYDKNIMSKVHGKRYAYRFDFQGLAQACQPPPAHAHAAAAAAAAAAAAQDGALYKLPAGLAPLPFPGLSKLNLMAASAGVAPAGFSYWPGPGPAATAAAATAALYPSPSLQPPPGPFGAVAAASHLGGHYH
# Outline: as §1
# [11] = target: ETV5 (Homo sapiens, UniProt P41161 1-510); conditions: protein: recombinant; tags: N-terminal GST; dsDNA, one strand shown
# Outline: as §1
# [12] = target: HSF1 (Homo sapiens, UniProt Q00613 1-529); conditions: protein: recombinant; tags: N-terminal GST; chain copies: 3; dsDNA, one strand shown
# Outline: as §1
# [13] = target: T8, SPIC (Homo sapiens, UniProt Q8N5J4 1-248); conditions: protein: recombinant; tags: N-terminal GST; dsDNA, one strand shown
# T8 sequence: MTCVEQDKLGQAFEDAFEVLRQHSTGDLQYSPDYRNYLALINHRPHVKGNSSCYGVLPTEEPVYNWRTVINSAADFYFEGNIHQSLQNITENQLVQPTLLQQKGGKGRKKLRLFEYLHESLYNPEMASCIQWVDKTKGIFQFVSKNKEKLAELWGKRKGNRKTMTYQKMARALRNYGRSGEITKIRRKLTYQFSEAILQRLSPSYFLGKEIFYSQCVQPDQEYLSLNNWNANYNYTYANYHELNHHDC
# Outline: as §1
# [14] = target: ELF4 (Homo sapiens, UniProt Q99607 1-663); conditions: protein: recombinant; tags: N-terminal GST; dsDNA, one strand shown
# Outline: as §1
# [15] = target: T9, ELK4 (Homo sapiens, UniProt P28324-2 1-405); conditions: protein: recombinant; tags: N-terminal GST; dsDNA, one strand shown
# T9 sequence: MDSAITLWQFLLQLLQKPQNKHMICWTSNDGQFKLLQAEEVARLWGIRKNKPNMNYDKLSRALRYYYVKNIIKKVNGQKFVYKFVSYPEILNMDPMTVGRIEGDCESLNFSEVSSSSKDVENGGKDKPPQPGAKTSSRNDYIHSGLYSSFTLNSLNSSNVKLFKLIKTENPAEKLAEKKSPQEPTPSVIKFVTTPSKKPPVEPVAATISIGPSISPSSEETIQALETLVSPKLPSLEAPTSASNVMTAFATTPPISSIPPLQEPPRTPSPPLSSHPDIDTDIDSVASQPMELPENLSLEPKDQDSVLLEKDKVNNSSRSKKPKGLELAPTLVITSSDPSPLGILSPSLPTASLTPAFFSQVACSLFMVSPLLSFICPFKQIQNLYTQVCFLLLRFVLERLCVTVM
# Outline: as §1
# [16] = target: T10, ETV2 (Homo sapiens, UniProt O00321 1-342); conditions: protein: recombinant; tags: N-terminal GST; dsDNA, one strand shown
# T10 sequence: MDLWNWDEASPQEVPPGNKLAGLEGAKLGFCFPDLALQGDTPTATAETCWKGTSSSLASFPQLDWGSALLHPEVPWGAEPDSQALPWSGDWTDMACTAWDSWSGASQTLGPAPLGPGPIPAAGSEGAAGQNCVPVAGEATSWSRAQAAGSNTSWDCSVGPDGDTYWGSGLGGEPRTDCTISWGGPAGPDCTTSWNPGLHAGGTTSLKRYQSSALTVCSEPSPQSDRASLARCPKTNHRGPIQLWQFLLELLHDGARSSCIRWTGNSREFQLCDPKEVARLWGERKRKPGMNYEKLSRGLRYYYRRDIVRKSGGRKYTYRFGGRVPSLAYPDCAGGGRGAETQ
# Outline: as §1
# [17] = target: T11, ELF3 (Homo sapiens, UniProt P78545 1-371); conditions: protein: recombinant; tags: N-terminal GST; dsDNA, one strand shown
# T11 sequence: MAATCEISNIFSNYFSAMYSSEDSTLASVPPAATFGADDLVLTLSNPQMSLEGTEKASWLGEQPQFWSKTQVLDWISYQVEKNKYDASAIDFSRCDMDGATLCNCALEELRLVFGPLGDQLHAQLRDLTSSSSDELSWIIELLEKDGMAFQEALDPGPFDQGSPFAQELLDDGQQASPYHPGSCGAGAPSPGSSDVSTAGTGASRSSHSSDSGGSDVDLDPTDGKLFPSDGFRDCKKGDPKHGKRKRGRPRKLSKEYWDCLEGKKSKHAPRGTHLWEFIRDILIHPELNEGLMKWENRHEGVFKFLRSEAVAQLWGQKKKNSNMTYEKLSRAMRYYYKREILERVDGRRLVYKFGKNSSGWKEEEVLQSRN
# Outline: as §1
# [18] = target: CRX (Homo sapiens, UniProt O43186 1-299); conditions: protein: recombinant; tags: N-terminal GST; dsDNA, one strand shown
# Outline: as §1
# [19] = target: ETV1 (Homo sapiens, UniProt P50549 1-477); conditions: protein: recombinant; tags: N-terminal GST; dsDNA, one strand shown
# Outline: as §1
# Chain of SPIB (Q01892 whole entry): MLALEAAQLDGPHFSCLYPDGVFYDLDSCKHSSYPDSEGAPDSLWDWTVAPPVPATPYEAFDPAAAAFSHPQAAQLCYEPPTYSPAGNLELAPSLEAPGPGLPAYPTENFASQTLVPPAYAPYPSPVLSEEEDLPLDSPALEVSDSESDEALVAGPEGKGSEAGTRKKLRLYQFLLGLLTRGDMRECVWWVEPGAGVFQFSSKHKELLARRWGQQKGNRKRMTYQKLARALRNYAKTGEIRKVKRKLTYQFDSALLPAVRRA
# Chain of CRX (O43186 whole entry): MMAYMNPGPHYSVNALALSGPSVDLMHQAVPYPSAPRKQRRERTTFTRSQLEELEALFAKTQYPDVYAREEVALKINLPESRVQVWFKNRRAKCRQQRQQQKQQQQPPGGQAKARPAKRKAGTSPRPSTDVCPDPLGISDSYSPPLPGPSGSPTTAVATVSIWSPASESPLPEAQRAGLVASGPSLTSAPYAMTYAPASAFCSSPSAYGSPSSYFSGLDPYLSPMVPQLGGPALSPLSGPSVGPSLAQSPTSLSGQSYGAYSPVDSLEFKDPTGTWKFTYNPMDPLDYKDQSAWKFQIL
# Chain of ETV1 (P50549 whole entry): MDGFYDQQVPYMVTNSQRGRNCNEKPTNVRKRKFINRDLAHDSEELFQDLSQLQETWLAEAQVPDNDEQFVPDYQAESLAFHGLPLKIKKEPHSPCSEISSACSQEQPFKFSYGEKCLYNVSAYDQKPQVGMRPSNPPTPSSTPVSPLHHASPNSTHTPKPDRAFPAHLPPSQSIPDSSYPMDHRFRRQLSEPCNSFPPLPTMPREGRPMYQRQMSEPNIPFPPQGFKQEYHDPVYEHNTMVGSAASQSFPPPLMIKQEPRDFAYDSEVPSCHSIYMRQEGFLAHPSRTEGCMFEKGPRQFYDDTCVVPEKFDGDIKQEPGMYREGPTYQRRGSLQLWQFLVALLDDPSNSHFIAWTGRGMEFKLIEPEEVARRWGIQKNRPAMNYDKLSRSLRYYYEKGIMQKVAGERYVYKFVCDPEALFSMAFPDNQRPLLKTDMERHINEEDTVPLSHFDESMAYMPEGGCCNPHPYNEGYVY
# Chain of ELF1 (P32519 whole entry): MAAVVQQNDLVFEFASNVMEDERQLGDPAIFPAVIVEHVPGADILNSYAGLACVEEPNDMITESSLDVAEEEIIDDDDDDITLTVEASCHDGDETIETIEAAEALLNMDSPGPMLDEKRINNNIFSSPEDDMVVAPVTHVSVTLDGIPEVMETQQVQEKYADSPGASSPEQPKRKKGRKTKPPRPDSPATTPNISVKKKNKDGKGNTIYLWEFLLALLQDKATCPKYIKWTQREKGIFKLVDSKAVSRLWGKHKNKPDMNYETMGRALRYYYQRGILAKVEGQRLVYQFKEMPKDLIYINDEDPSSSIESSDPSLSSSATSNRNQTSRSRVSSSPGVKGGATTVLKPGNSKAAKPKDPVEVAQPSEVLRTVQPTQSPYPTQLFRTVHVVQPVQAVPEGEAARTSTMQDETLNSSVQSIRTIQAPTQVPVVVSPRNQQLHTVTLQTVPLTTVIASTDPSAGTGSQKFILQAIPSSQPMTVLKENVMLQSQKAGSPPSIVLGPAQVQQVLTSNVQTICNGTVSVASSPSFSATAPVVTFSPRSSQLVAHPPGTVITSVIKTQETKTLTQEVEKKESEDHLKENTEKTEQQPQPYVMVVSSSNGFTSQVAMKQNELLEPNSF
# Chain of ETV5 (P41161 whole entry): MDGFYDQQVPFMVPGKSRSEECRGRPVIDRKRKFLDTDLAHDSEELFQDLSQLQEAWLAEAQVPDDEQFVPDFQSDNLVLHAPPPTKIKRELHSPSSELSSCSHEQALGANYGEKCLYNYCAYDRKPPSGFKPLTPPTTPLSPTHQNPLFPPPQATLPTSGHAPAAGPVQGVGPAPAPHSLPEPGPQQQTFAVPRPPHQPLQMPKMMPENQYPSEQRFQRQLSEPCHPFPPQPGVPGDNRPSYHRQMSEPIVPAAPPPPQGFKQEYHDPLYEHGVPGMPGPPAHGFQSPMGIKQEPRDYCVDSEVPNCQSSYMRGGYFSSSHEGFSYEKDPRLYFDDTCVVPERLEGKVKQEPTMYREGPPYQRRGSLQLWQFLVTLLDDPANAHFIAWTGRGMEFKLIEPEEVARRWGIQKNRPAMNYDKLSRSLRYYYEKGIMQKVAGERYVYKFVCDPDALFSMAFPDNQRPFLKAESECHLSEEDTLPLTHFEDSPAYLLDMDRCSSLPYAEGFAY
# Chain of HSF1 (Q00613 whole entry): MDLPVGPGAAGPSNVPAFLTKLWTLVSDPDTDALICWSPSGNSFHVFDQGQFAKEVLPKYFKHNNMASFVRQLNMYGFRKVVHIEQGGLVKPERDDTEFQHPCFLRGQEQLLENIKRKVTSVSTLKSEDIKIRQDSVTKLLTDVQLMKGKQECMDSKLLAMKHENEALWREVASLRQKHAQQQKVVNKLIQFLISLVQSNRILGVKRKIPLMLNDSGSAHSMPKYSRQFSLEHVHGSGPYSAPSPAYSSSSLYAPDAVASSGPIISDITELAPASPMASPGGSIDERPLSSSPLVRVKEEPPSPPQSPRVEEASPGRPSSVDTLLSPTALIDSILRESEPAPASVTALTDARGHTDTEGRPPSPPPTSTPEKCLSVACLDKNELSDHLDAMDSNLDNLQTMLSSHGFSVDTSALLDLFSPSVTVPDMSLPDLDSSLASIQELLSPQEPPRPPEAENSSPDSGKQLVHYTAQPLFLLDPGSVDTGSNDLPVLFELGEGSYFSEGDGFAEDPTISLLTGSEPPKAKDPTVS
# Chain of ELF4 (Q99607 whole entry): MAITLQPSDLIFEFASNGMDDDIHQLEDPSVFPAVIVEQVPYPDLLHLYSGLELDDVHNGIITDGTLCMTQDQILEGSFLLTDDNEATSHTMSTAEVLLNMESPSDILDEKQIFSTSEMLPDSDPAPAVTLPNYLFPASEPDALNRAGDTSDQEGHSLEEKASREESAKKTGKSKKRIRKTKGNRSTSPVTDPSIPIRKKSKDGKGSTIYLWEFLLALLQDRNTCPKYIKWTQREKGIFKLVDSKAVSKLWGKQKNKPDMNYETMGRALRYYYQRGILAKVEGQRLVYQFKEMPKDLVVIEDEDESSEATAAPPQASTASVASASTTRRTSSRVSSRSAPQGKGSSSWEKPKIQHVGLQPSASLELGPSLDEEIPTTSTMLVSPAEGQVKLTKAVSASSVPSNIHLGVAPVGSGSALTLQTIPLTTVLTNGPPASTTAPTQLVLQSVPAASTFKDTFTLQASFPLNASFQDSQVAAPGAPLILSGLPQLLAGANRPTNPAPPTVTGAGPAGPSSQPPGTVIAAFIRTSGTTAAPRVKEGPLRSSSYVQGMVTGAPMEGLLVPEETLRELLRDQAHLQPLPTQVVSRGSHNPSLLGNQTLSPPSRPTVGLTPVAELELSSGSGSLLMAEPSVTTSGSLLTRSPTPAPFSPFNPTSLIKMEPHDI
sequence,measurement,setting,value
CCTGGT,binding signal,[1],"1.28 fold enrichment (6-mer frequency, TF over GST control)"
same,binding signal,[2],"1.34 fold enrichment (6-mer frequency, TF over GST control)"
same,binding signal,[3],"1.4 fold enrichment (6-mer frequency, TF over GST control)"
same,binding signal,[4],"1.29 fold enrichment (6-mer frequency, TF over GST control)"
same,binding signal,[5],"1.44 fold enrichment (6-mer frequency, TF over GST control)"
same,binding signal,[6],"1.47 fold enrichment (6-mer frequency, TF over GST control)"
same,binding signal,[7],"1.4 fold enrichment (6-mer frequency, TF over GST control)"
same,binding signal,[8],"1.52 fold enrichment (6-mer frequency, TF over GST control)"
same,binding signal,[9],"1.33 fold enrichment (6-mer frequency, TF over GST control)"
same,binding signal,[10],"1.25 fold enrichment (6-mer frequency, TF over GST control)"
same,binding signal,[11],"1.42 fold enrichment (6-mer frequency, TF over GST control)"
same,binding signal,[12],"1.08 fold enrichment (6-mer frequency, TF over GST control)"
same,binding signal,[13],"1.34 fold enrichment (6-mer frequency, TF over GST control)"
same,binding signal,[14],"1.35 fold enrichment (6-mer frequency, TF over GST control)"
same,binding signal,[15],"1.2 fold enrichment (6-mer frequency, TF over GST control)"
same,binding signal,[16],"1.56 fold enrichment (6-mer frequency, TF over GST control)"
same,binding signal,[17],"1.13 fold enrichment (6-mer frequency, TF over GST control)"
same,binding signal,[18],"1.1 fold enrichment (6-mer frequency, TF over GST control)"
same,binding signal,[19],"1.54 fold enrichment (6-mer frequency, TF over GST control)"
